From PMC4336329 (PLoS ONE, 2015)
About 14,000 (4.5%) of roughly 310,000 compounds showed an effect of 50% or more. The effect is printed as a negative number. Only a selection was taken, and strong results are over-represented in it overall.

biological target: human ether-à-go-go-related gene (hERG) potassium channel (human, UniProt Q12809); assay: primary screen, population patch clamp on CHO cells stably expressing hERG; higher = less effect of the substance
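Note: peak tail current of the secondary pulse compared with the same well before compound.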

human ether-à-go-go-related gene (hERG) potassium channel, sequence (Q12809 whole entry, looked up): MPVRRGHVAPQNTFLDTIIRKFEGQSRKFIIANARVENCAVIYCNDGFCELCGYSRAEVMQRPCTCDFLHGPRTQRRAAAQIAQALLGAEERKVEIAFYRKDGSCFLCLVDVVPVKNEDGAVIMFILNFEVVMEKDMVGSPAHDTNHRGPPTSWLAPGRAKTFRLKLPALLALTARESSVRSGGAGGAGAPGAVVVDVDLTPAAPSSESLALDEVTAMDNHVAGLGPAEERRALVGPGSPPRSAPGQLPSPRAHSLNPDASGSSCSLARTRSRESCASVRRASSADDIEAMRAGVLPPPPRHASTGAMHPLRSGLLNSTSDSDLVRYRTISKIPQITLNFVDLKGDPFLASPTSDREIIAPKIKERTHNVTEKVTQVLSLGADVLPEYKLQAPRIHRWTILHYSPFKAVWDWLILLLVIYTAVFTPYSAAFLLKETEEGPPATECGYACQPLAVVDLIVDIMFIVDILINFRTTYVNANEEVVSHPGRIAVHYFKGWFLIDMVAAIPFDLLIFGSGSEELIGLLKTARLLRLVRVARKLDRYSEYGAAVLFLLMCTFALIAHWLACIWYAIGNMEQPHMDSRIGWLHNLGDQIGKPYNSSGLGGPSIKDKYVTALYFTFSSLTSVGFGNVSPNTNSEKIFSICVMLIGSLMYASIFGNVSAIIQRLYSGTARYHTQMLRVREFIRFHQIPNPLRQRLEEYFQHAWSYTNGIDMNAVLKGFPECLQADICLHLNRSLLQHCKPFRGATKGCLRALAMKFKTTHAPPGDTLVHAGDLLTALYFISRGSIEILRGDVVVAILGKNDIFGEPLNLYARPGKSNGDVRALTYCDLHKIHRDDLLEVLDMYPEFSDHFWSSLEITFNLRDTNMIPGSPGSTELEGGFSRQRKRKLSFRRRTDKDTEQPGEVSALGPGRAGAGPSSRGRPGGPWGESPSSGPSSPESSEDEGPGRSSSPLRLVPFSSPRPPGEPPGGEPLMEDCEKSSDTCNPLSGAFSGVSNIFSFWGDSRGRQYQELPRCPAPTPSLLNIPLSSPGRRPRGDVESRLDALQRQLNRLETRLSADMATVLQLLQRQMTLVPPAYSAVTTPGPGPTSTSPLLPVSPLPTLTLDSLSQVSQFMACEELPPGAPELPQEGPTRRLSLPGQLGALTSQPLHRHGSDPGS

| SMILES | hERG current change (%, negative = inhibition) at 10uM |
| --- | --- |
| CCc1noc(C)c1C(=O)N1CCN(S(=O)(=O)c2cc(C)ccc2C)CC1 | -1.66% |
| CC1(c2ccccc2)NC(=O)N(CC(=O)NC(=O)NC2CCCC2)C1=O (stereo not shown) | 0.115% |
| CCc1cc2c(N3CCN(C)CC3)ncnc2s1.Cl | -29% |
| CCOC(=O)C1=C(C)NC(C)=C(C(=O)OCC)C1c1cn(-c2ccccc2)nc1-c1ccco1 | -1.05% |
| O=C1CC2(CCN(C(=O)c3ccc(Br)cc3)CC2)Oc2ccccc21 | -73.5% |
| CCOCCCN(C(=O)c1snc(C(N)=O)c1N)C(C(=O)NC1CCCC1)c1ccc(OC)cc1 (stereo not shown) | -60.5% |
| CCCc1c(O)nc(SCCN(CC)CC)n(C(=O)c2ccccc2)c1=O.Cl | -58% |
| Cc1ccc(-c2noc(CCC(=O)Nc3ccc4c(c3)OCO4)n2)cc1 | 3.68% |
| CC(C)(C)c1csc(NC(=O)c2cccnc2)n1 | 13.6% |
| O=C1CC(c2ccco2)CC(O)=C1C=NCCN1CCNCC1 (stereo not shown) | 2.1% |
| O=C(Nc1ccccc1)N1CCN(c2ccc(F)cc2)CC1 | -7.74% |
| O=C(NCc1ccco1)c1ccc2c(=O)n(Cc3ccco3)c(SCC(=O)N3CCCC3)nc2c1 | -76.4% |
| COC(=O)/C(=C/c1ccccc1)NC(=O)c1ccco1 | 4.23% |
| Cc1nc2ccccc2c(=O)n1-c1ccc(Cl)cc1[N+](=O)[O-] | 10.1% |
| CCc1nnc(NC(=O)CSc2nnc(-c3ccoc3C)n2-c2cccc(C)c2)s1 | -58.3% |
| COc1ccc(C)cc1Nc1n[n+](C)c(-c2c3ccccc3cc3ccccc23)s1.[Cl-] | 13.3% |
| CC1(C)CC(=O)N(CC(=O)NC2CCCC2)c2ccccc2S1(=O)=O | 11.7% |
| CCCNC(=O)c1cccc(NC(=O)C(C)C)c1 | -25.4% |
| Cc1cccc(NC(=O)CSCC(=O)Nc2cc(S(=O)(=O)N3CCOCC3)ccc2OC(C)C)c1 | -87.2% |
| O=C(CCNC(=O)c1ccc(Br)cc1)NCc1ccccc1F | -13% |
| CCN1C(Nc2ccccc2)=NC[C@@H]1C | 15.2% |
| CC(C)(C)CC(=O)Nc1nn[nH]n1 | 24.3% |

| SMILES | hERG current change (%, negative = inhibition) at 10uM |
| --- | --- |
| O=C(NCc1ccccn1)C1CCC(=O)N(Cc2ccc(Cl)cc2)C1 (stereo not shown) | 18.7% |
| O=C(CN1CCCCCC1)Nc1cccc(NC(=O)CN2CCCCCC2)c1 | 13% |
| CCOC(=O)c1cc2c(=O)n3ccccc3nc2n(CCCOC)c1=NC(=O)c1cccnc1 | -68% |
| Cc1nc(NS(=O)(=O)c2ccc(Cl)s2)c2c3c(sc2n1)CCCC3 | -28.7% |
| CC1CCCN(C(=O)c2ccc([N+](=O)[O-])o2)C1 (stereo not shown) | 21.6% |
| CCN(CCCNC(=O)C1CCC(=O)N1Cc1ccc(F)cc1)c1cccc(C)c1 (stereo not shown) | -18.3% |
| C/C(=N\Nc1ccc(S(N)(=O)=O)cc1[N+](=O)[O-])c1cccs1 | 25.7% |
| O=C(c1cccc(C(=O)N2CCN(c3ccccc3F)CC2)n1)N1CCN(c2ccccc2F)CC1 | -28.3% |
| Cc1nn(Cc2ccccc2)c(C)c1C(=O)OCC(=O)Nc1cccc(S(N)(=O)=O)c1 | -0.587% |
| COc1ccc(-n2nc(C(=O)NCC(=O)NC3CCCCCC3)c3ccccc3c2=O)c(OC)c1 | 11.1% |
| CCN(CC)CCNc1cc(C)c(C#N)c2nc3ccccc3n12 | -20.6% |
| CCN1C(=O)c2cccc3c(NC(=O)c4ccc(OC)c(OC)c4)ccc1c23 | -68.3% |
| Cc1ccc2nc(N3CCN(C)CC3)c(C=O)c(=O)n2c1 | 5.3% |
| CN(C)C1=NC[C@H](Cc2ccccc2)N1CC1CCCCC1 | -14.6% |
| CN(CCCN1CCOCC1)C(=O)c1ccc2nc(Cc3cccc(Cl)c3)oc2c1 | -6.26% |
| CC(=O)c1cccc(NC(=S)NC(=O)c2ccccc2Br)c1 | 10.9% |
| Cc1occc1-c1nnc(SCC(=O)Nc2ccccc2)n1C(C)c1ccccc1 (stereo not shown) | -37.6% |
| C=CCOC(=O)C1=C[C@H](c2coc3ccccc3c2=O)C[C@H](OCc2ccc(CO)cc2)O1 | -62.3% |
| O=C(COc1ccc(Br)cc1)N(Cc1cccs1)C1CCS(=O)(=O)C1 (stereo not shown) | -51.7% |
| CCOc1ccccc1C1CC(c2ccc(Br)cc2)Nc2nc(N)nn21 (stereo not shown) | -55.1% |
| Cc1cc(NCCCn2ccnc2)n2nc(-c3ccc(Cl)cc3)cc2n1 | -74.6% |
| CNC1=CC(=O)CC(c2ccccc2)C1 (stereo not shown) | -1.58% |

| SMILES | hERG current change (%, negative = inhibition) at 10uM |
| --- | --- |
| COc1ccc(-c2cc(C(=O)Nc3cc(C)on3)no2)cc1 | 19.9% |
| COc1ccccc1CN(CC(=O)NCc1ccc2c(c1)OCO2)C(=O)c1csnn1 | -34.2% |
| COc1cc2c(cc1OC)C(COc1ccccc1OC)N(C(C)=O)CC2 (stereo not shown) | 14.8% |
| COC(=O)c1ccccc1NC(=S)N(Cc1ccc2c(c1)OCO2)Cc1cc2ccc(OC)cc2[nH]c1=O | -13.6% |
| Cc1cccc(-c2ncc(CN3CCN(CCC(C)C)C(CCO)C3)cn2)c1 (stereo not shown) | -45% |
| COc1ccc(CCC(=O)NC2CCCN(Cc3ccc(Cl)cc3)C2)cc1OC (stereo not shown) | -48.2% |
| CCc1ccc(-c2cc(C)no2)cc1S(=O)(=O)N1CCN(c2ccccc2)CC1 | 3.41% |
| CC1CCN(C(=O)CN(c2ccc3c(c2)OCCO3)S(=O)(=O)c2ccccc2)CC1 | -26.6% |
| CCOC(=O)CCCNc1ccc([N+](=O)[O-])cc1[N+](=O)[O-] | -13.3% |
| O=c1c2[nH]c3ccccc3c2ncn1CCN1CCNCC1 | 4.97% |
| O=C(CCCCn1c(=O)[nH]c2ccccc2c1=O)NCc1ccc2c(c1)OCO2 | -6.99% |
| COC(=O)c1ccccc1NS(=O)(=O)c1ccc2[nH]c(=O)[nH]c2c1 | 16.4% |
| O=C(CSc1n[nH]c(=O)n1-c1ccc2c(c1)OCCO2)Nc1ccccc1 | 13% |
| COc1cc(OC)nc(NC(=O)CSc2nc3ccccc3[nH]2)n1 | -1.61% |
| O=C(CN1CCOCC1)Nc1ccccc1NC(=O)C1CCN(c2ncccn2)CC1 | 9.55% |
| COc1ccc(C(CCN2CCN(c3ccccc3)CC2)c2c(OC)cc(OC)c3c(-c4ccccc4)cc(=O)oc23)cc1 (stereo not shown) | -9.55% |
| NC(=O)c1nsc(C(=O)N(c2cccc(F)c2)C(C(=O)NCc2ccccc2)c2ccc(O)cc2)c1N (stereo not shown) | -22.4% |
| O=C(NCc1ccco1)/C(=C/c1ccc(Br)cc1)NC(=O)c1ccco1 | 0.657% |
| COc1ccc(NC(=O)c2cccnc2Sc2ccccc2)c(OC)c1 | 7.52% |
| CCCCN(C(=O)c1ccc([N+](=O)[O-])s1)c1c(N)n(CCCC)c(=O)[nH]c1=O | -12.9% |
| COc1ccc(-c2nc(C(=O)NCCCN3CCOCC3)cc3c2[nH]c2ccccc23)cc1OC | -72.2% |
| S=C(NCCc1ccccc1)N1CCN(C23CC4CC(CC(C4)C2)C3)CC1 | -75.2% |

| SMILES | hERG current change (%, negative = inhibition) at 10uM |
| --- | --- |
| COc1ccc(CN(C)C(=O)c2ccc3c(=O)n4c(nc3c2)CCC4)cc1 | 13.7% |
| Fc1ccc2c(c1)nnn2C1CCN(Cc2c(Cl)cccc2Cl)CC1 | 7.11% |
| COc1ccccc1N1CCN(C(=O)c2cccc(S(=O)(=O)N3CCCCCC3)c2)CC1 | -77% |
| CCn1cc(SCC(=O)Nc2cc(C)on2)c2ccccc21 | 7.98% |
| O=C(CSc1nnc(NC(=O)C2CC2)s1)NCc1ccco1 | -4.21% |
| CC(C)COC(=O)Nc1ccccc1C(=O)N1CCOCC1 | 9.75% |
| O=C(c1ccc(S(=O)(=O)N2CCOCC2)cc1)N1CCN(c2ccccn2)CC1 | 4.62% |
| COCCOC(=O)C1=C(C)NC2=C(C(=O)CCC2)C1c1ccc2c(c1)OCO2 (stereo not shown) | -49.6% |
| CCCCN(C)C(=O)c1cn(CC)c2ccc(S(=O)(=O)N(C)C)cc2c1=O | 8.08% |
| O=C(NCc1cccc(Br)c1)c1cc(-c2ccccc2)nn1CC1CC(c2cccnc2)=NO1 (stereo not shown) | -62.8% |
| Cc1cc(OCC(=O)NCCCn2ccnc2)c2c(C)c(C)c(=O)oc2c1 | -63.6% |
| CC(=O)NC(NC(C)=O)c1cccc(OCc2ccccc2)c1 | 9.33% |
| C=CCc1c(C)nc(C)nc1N/N=C/c1ccc(F)cc1 | -30.9% |
| Cc1ccc2nc(SCC(=O)c3ccccc3)nc(=O)n2c1 | -10.1% |
| CC1C/C(=N\NC(=S)NC(C)C)CC(C)(C)C1 (stereo not shown) | 9.06% |
| Cl.NC(N)=Nc1nc(-c2ccccc2)c2cc(Cl)ccc2n1 | -67.9% |
| O=C(CSc1nc2ccccc2nc1N1CCOCC1)N1CCN(c2ccccc2)CC1 | -39.2% |
| CC(=O)Nc1ccc(CN2CCC(Oc3ccc(C(=O)N4CCCC4)cc3)CC2)cc1 | -21.3% |
| Cc1ccc2c(c1)nnn2C1CCN(CC(=O)N(c2ccccc2)c2ccccc2)CC1 | 11.4% |
